# Test results reported in PubChem BioAssay (NCI).
# About 83,000 compounds went through this panel and 20% of them were active in at least one assay; those are over-represented in the sample as a whole.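 The endpoint reported here, percent growth, reads 100 for growth as untreated, 0 for no net growth and -100 for all cells dead.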 Activity calls are given as the source filed them.
# System: SR leukemia
# Test: NCI-60 one-dose screen, 48 h (100 = growth as untreated, 0 = no growth, -100 = all killed)
# Details: 10 µM unless noted
# Method: Growth inhibition of the SR human tumor cell line is measured as a screen for anti-cancer activity. Cells are grown in 96 well plates and exposed to the test compound for 48 hours. Compounds are tested at a single concentration, which is 10^-5 M for most compounds. The reported endpoint is percent growth (GI% or GIPRCNT), where numbers from 0 - 100% represent growth inhibition, and numbers from -100% - 0 represent cell death. For example, a value of 40 represents 60% growth inhibition. A value of 0 means no net growth occurred over the course of the experiment. A value of -40 indicates 40% of cells at the beginning of the experiment died by the end of the experiment. A value of -100 means all cells are dead at the end of the experiment.
# NCI-60 Human Tumor Cell Lines Screen was performed using the standard one-dose NCI protocol, which is described in more detail at https://dtp.cancer.gov/discovery_development/nci-60/default.htm.
# Compounds with GIPRCNT values below 10 were considered active. Activity score was based on GIPRCNT using the following formula: […]
# Score is 0 for GIPRCNT values of 100 or above, 50 for GIPRCNT values of 0, and 100 for GIPRCNT values of -100.
row,SMILES,growth
1,Brc1ccc(Cn2nnnc2-c2ccn(-c3ccccc3)n2)cc1,56.4% (inactive)
2,Cc1cc(C)c(NC(=O)c2sc3nc4c(cc3c2N)CCCC4)c(C)c1,7.8% (active)
3,COC(=O)[C@]12CC[C@@H](C)[C@H](C)[C@@H]1C1=CC[C@@H]3[C@@]4(C)C[C@@H](OC(C)=O)[C@H](O)[C@@](C)(CO)[C@@H]4[C@H](O)C[C@@]3(C)[C@]1(C)CC2,-45.7% (active)
4,COc1cc2ncnc(Nc3ccc(OCc4cccc(F)c4)c(Cl)c3)c2cc1NC(=O)C1CCCC1,91% (inactive)
5,NC(=O)NCC1CCCCC1,99.4% (inactive)
6,CC[C@H](CC[C@@H](C)[C@H]1CC[C@H]2[C@@H]3/C(=C/c4cccnc4)C(=O)C4=CC(=O)CC[C@]4(C)[C@H]3CC[C@]12C)C(C)C,62.4% (inactive)
7,C#CCn1c2c(c3ccccc31)C[C@]1(C)[C@H]3CC[C@@H]4[C@@H]5C(=CCC[C@H]5C(=C)C)CC[C@@]4(C)[C@]3(C)CC[C@H]1C2(C)C,82.7% (inactive)
8,Cc1ccc2c(c1)c1nc3cc(C)c(C)cc3nc1n2CCN(C)C,6.5% (active)
9,CCCCCCCC(=O)SCC/C=C/[C@@H]1CC(=O)NCc2cccc(n2)CN(Cc2ccc3ccccc3c2)CC(=O)N[C@@H](C(C)C)C(=O)O1,3.23% (active)
10,COC(=O)[C@]12CC[C@@H](C)[C@H](C)[C@@H]1C1=CC[C@@H]3[C@@]4(C)CC(=O)[C@H](OC(=O)c5ccco5)[C@@]5(C)COC(=C45)C[C@@]3(C)[C@]1(C)CC2,25.8% (inactive)
11,Cc1ccc(S(=O)(=O)Nc2ccc(-c3cc(-c4cccc(F)c4)c(C#N)c(=O)[nH]3)cc2)cc1,54.9% (inactive)
12,CC(Cc1ccco1)C(=O)NC(N)=O (stereo not given),100% (inactive)
13,Nc1nc(N)c2nc3c(nc2n1)CCCCCCCCCC3,32.2% (inactive)
14,N#Cc1c(-c2ccc(O)cc2)c2c(N)nn(-c3ccccc3)c2[nH]c1=O,115% (inactive)
15,CCCCC(=O)OC1CCCCC1C (stereo not given),95% (inactive)
16,Brc1cnc2[nH]cc(-c3nnc(-c4ccccc4)o3)c2c1,68.5% (inactive)
17,Nc1c(C(=O)Nc2c(Cl)cccc2Cl)sc2nc3c(cc12)C(=O)CCC3,36.4% (inactive)
18,O=C(NO)c1ccc(Cn2c(=O)n(-c3ccccc3)c(=O)c3ccccc32)cc1,7.9% (active)
19,S=c1[nH]nc2ccccn12,95.7% (inactive)
20,Cc1cc(N=O)cc(C(C)(C)C)c1O,98.9% (inactive)

row,SMILES,growth
1,CC(=O)O[C@H]1CC[C@@]2(C)C(=CC[C@@H]3[C@@H]2CC[C@]2(C)C(=O)N(O)C(=O)C[C@@H]32)C1,74.8% (inactive)
2,CN1CCN(CCOc2ccc(-c3cnc4c(-c5ccccc5F)cnn4c3)cc2)CC1,-12.6% (active)
3,Cc1cc(N2CCN(C)CC2)nc(N(CCNc2ccnc3cc(Cl)ccc23)Cc2ccco2)n1,-22.1% (active)
4,COc1ccc(-c2c(-c3nc4ccc(N5CCOCC5)cc4[nH]3)[nH]c(C)c2C(C)=O)cc1,47.8% (inactive)
5,O=C1C(=O)N(CCCCn2cc(-c3ccccc3)nn2)c2ccccc21,108% (inactive)
6,O=C1/C(=C\c2ccco2)SC(=S)N1CCc1ccc(O)cc1,95.7% (inactive)
7,Fc1cccc(-c2[nH]nc3nc(Nc4cccnc4)sc23)c1,15% (inactive)
8,COc1cc(-c2cc3ncccc3c3[nH]c(=O)c4cccnc4c23)cc(OC)c1OC,20% (inactive)
9,O=C1c2cccc3cccc(c23)C(=O)N1CC#Cc1ccc2c3c(cccc13)C(=O)N(CCN1CCNCC1)C2=O,2.23% (active)
10,COc1cc(/C=N/NC(=S)NNC(=S)NC2CCCCC2)cc(OC)c1OC,96.9% (inactive)
11,N#CC1=C(N)Oc2ccc3ccccc3c2C1c1ccccc1Cl (stereo not given),26.1% (inactive)
12,CCN1CCN(C(=O)[C@]23CCC(C)(C)C[C@@H]2C2=CC[C@@H]4[C@@]5(C)C/C(=C/c6ccncc6)C(=O)C(C)(C)[C@@H]5CC[C@@]4(C)[C@]2(C)CC3)CC1,-29.1% (active)
13,N#Cc1c(-c2ccco2)nc2c(c(-c3ccccc3)nn2-c2ccccc2)c1-c1ccc(O)cc1,19.7% (inactive)
14,Nc1ccc(Cl)cn1,113% (inactive)
15,c1ccc(CN2C(c3ccccc3)=Nc3ccccc3C2c2c[nH]c3ccccc23)cc1 (stereo not given),-17.8% (active)
16,CC(=O)c1c(C)[nH]c(-c2nc3ccc(N4CCN(C)CC4)cc3[nH]2)c1-c1ccc(OCC2CCOCC2)cc1,28.1% (inactive)
17,C=C(C)[C@@H]1CC[C@]2(/C=N/Nc3ccncc3)CC[C@]3(C)[C@H](CC[C@@H]4[C@@]5(C)CCCNC(C)(C)[C@@H]5CC[C@]43C)[C@@H]12,17.9% (inactive)
18,COc1ccc(-c2nc3c(c(C)nn3-c3ccc(F)cc3)c(=O)[nH]2)cc1,15.9% (inactive)
19,C=C(C)[C@@H]1CC[C@]2(C)CC[C@]3(C)[C@H](CC[C@@H]4[C@@]5(C)CCCNC(C)(C)[C@@H]5CC[C@]43C)[C@@H]12,1.2% (active)
20,CC1=NN(c2ccc(S(=O)(=O)O)cc2Cl)C(=O)C1,113% (inactive)
